According to PubChem BioAssay (EPA / NIEHS):
Inconclusive results are not listed. Activity calls are given as the source filed them. The calls were made as follows, unless noted: active = hit-call score of the fitted dose curve at least 0.9, where 1 is the maximum; inactive = score below 0.9.

Columns and labels:
[1] = CCTE_Harrill_HTTr_Viability_MCF7: CCTE's 6-hour Cell Viability Assessment for the High-Throughput Transcriptomics (HTTr) Platform, in MCF-7 cells cultured in DMEM + 10% fetal bovine serum, Harrill Lab (AID 2284010)
In short: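 Cells were dosed with chemicals in an eight-point dilution series, imaged 6 hours later for propidium iodide uptake, and the endpoint was analyzed by bidirectional fitting against DMSO as negative control.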

[2] = CCTE_Harrill_HTTr_Apoptosis_MCF7: CCTE's 6-hour Apoptosis Assessment for the High-Throughput Transcriptomics (HTTr) Platform, in MCF-7 cells cultured in DMEM + 10% fetal bovine serum, Harrill Lab (AID 2284011)
In short: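 Apoptosis in MCF-7 cells grown in DMEM with 10% fetal bovine serum was scored after a six hour exposure by high content imaging of caspase-3/7 activation (CellEvent Caspase 3/7 Green), with DMSO serving as negative control and baseline.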

[3] = CCTE_Harrill_HTTr_CellCount_MCF7: CCTE's Cell Proliferation Assessment for the High-Throughput Transcriptomics (HTTr) Platform, Harrill Lab (AID 2284012; active = hit-call score of the fitted dose curve at least 0.9, where 1 is the maximum;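 also: count of Hoechst-stained nuclei per well by high-content imaging in MCF-7 cells; cells exposed to compound for six hours; intended direction is loss of nuclei count meaning fewer cells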)
In short: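 Chemicals in eight-point dilution series are added to MCF-7 cells for six hours, nuclei are stained with Hoechst and imaged, and per-well nuclei counts are fitted in both directions relative to DMSO controls.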

Measured: outcome

CC1(C)C(=O)N(Br)C(=O)N1Br
inactive: all assays above

CCOc1cccc(-n2cc(C(=O)N3CCN(c4cc(C(=O)O)c5ccccc5c4)CC3)nc2-c2ccc(C)cc2)c1
inactive: all assays above

CC(=O)c1ccc2c(c1)[C@H](NC(=O)c1ccc(F)cc1)[C@@H](O)C(C)(C)O2
inactive: all assays above

Cc1c(-c2cccnc2)c2ccccc2n1CCCCC(=O)O
inactive: all assays above

COC(=O)CC(=O)OC
inactive: all assays above

Nc1nc2ncc(CNc3ccc(C(=O)N[C@@H](CCC(=O)O)C(=O)O)cc3)nc2c(=O)[nH]1
inactive: all assays above

C=CC(=C)CCC=C(C)C
inactive: all assays above

CC(C)=CCCC(C)CCO (configuration not stated)
inactive: all assays above

CC/C(=C\C(=N/O)C(N)=O)C(C)[N+](=O)[O-] (configuration not stated)
inactive: all assays above

O=C(O)c1cccc(Oc2ccccc2)c1
inactive: all assays above

CC(C)=CCC/C(C)=C\CO
inactive: all assays above

CC(C)(O)c1coc(S(=O)(=O)NC(=O)Nc2c3c(cc4c2CCC4)CCC3)c1
inactive: all assays above

O=C1OC(=O)C2C3C=CC(C3)C12 (configuration not stated)
inactive: all assays above

CCCC(=O)OCC
inactive: all assays above
